The subject of the assay is P. falciparum stage V gametocytes. Also noted: BacTiter-Glo ATP luminescence viability of purified stage V gametocytes in 384-well plates, per cent inhibition versus DMSO. As to conditions: 48 h, 5 µM, inhibitor.

The structures appear in SMILES notation. Like-named read-outs stand apart in the source and are kept apart here. The campaign covered roughly 13,000 compounds. About 3,200 (25%) showed an effect of 50% or more. The list shows a part of the results.

As to `COc1ccc2ncc(F)c(CCN3CCC(NCc4ccc5c(c4)CCO5)CC3)c2n1` [TCMDC-135491], the % Inhibition (commonly the change of the read-out against control, counted positive when it falls) was 11.83%.
The same measure, in the same setting: next, `CCC[C@@H]([C@@H](CC1CCCCC1)C(=O)N[C@H](C(=O)Nc1nccs1)C(C)(C)SCCNC(=O)OCc1ccccn1)N(O)C=O` [TCMDC-137794]: 19.2%; `O=C(Nc1cccc(CN2CCN(Cc3ccc(O)cc3)CC2)c1)c1ccc(-c2ccccc2)cc1` [TCMDC-141886]: 12.46%; `COc1ccc2ncc(F)c(CCN3CC4CCCC4(CNCc4ccc5c(n4)NC(=O)CS5)C3)c2n1` (centres unmarked) [TCMDC-136065]: 28.02%.
For `CCN(CC)CCN(Cc1ccc(-c2ccc(C(F)(F)F)cc2)cc1)C(=O)Cn1c(CCc2c(F)cccc2F)nc(=O)c2ccccc21` [TCMDC-140950], the “% Inhibition” value was determined as 87.94%.
Regarding `CC(=O)Nc1ccc(S(=O)(=O)Nc2c(C)cc(Cc3cnc(N)nc3N)cc2C)cc1` [TCMDC-137632], the “% Inhibition” value is recorded as -8.406%.
As for `COc1ccc(CCNC(C)Cc2ccc(C(=O)Nc3ccc(CC(C)NCCc4cccc(Cl)c4)cc3)cc2)cc1` (centres unmarked) [TCMDC-139750], the “% Inhibition” value stood at 113.2%.
Still for that read-out and setting: next, `Cc1ccc(-c2cccc3c(NC(=O)Nc4ccc5nccc(N6CCN(C)CC6)c5c4)cccc23)cn1` [TCMDC-139367]: -6.741%.
On to `O=C(Nc1cccc(-c2nn3ncccc3c2-c2ccnc(Nc3cccc(C(F)(F)F)c3)n2)c1)c1c(F)cccc1F` [TCMDC-135549], for which the “% Inhibition” value is given as -33.07%.
Take `Cc1ccc2c(O)c([N+](=O)[O-])c(=O)[nH]c2c1` [TCMDC-131383]: the “% Inhibition” value is 0.04547%.
`COc1ccc(CN(C)Cc2cc(C(C)C)c(C)cc2O)cc1F` [TCMDC-124597]: the “% Inhibition” value was -22.84%.
Take `c1ccc(CN2CCC(NCc3ccc(-c4cccc(CNC5CCCC5)c4)cc3)CC2)cc1` [TCMDC-140491]: the “% Inhibition” value came to 106.1%.
Turning to `O=C(NCCN1CCOCC1)c1ccc(N2CCC(Oc3ccc4ccccc4c3)CC2)nc1` [TCMDC-134400], the “% Inhibition” value was determined as 19.81%.
On the same count and under the same terms, the same measure for `Nc1cc(-c2ccc3c(N)nccc3c2)ccc1Cl` [TCMDC-136895]: -23.38%.
Regarding `CC(CC(=O)NCC1(c2ccc(F)cc2Cl)CCOCC1)C(=O)c1ccc(Cl)cc1` (centres unmarked) [TCMDC-134256], the “% Inhibition” value is on record as 68.04%.
The same measure, in the same setting: the same measure for `O=C(Nc1cccc(CN2CCN(C(=O)c3cccc(Cl)c3)CC2)c1)c1ccco1` [TCMDC-136322]: -11.21%; for `CC(=O)N(C)C1CCN(Cc2cccc(-c3ccc(-c4nc5cc(F)ccc5[nH]4)cc3)c2)C1.O=C(O)C(F)(F)F` (stereo not drawn) [TCMDC-133894]: 26.71%; for `CCCCCCN1CCC(NCc2ccc(OCCN3CCCC3)cc2)CC1` [TCMDC-141663]: 42.97%.
Consider `Cc1ccc2nc(C)cc(N/N=C/c3cccc([N+](=O)[O-])c3)c2c1` [TCMDC-142069], for which the “% Inhibition” value is given as 66.26%.
Turning to `CCCCc1cc(NCC)nc(Nc2ccc(OC)cc2)n1` [TCMDC-133991], the “% Inhibition” value is given as -52.54%.
On the same count and under the same terms, the same measure for `CCCc1cc(OC)c(C[C@@H]2c3cc(O)c(Cl)cc3CCN2C)cc1OC` [TCMDC-138128]: -6.481%; for `COc1cc(NCCCNCc2cn(S(=O)(=O)c3ccccc3)c3ccccc23)nc2ccccc12` [TCMDC-140214]: 73.5%.
The same measure, in the same setting: next, `c1ccc2[nH]c(-c3ccc(-c4ccc(CN5CCN(c6ccncc6)CC5)cc4)s3)nc2c1` [TCMDC-136770]: -27.84%; `COc1ccc(CNC(=O)c2cnc3c(O)cccc3c2Nc2cccc(NC(=O)c3ccc(-c4ccccc4)cc3)c2)cc1.O=C(O)C(F)(F)F` [TCMDC-139611]: 77.42%.
As to `O=C(NC1CC1)c1cnc(N2CCN(Cc3ccc(Cl)cc3)CC2)c(Cl)c1` [TCMDC-134601], the “% Inhibition” value came to 8.945%.
For the compound `Clc1ccc2c(NCCc3ccccc3)ccnc2c1` [TCMDC-138551], the “% Inhibition” value is -1.928%.
On to `CN1CCN(Cc2ccc(-c3ccc4c(Nc5ccc(Oc6ccccc6)cc5)ccnc4c3)o2)CC1` [TCMDC-138402], for which the “% Inhibition” value is listed as 53.53%.
Same read-out and setting: next, `Ic1cc(Nc2ncnc3ccsc23)ccc1OCc1ccccc1` [TCMDC-131945]: 7.84%; `N#Cc1ccc(N(CCOc2ccc(Cl)c(F)c2)Cc2ccccc2C(F)(F)F)cc1C(F)(F)F` [TCMDC-132797]: -6.991%.
Take `CC1CN(c2cnn(Cc3ccc(NC(=O)Nc4ccc(F)cc4[N+](=O)[O-])cc3)c(=O)c2Cl)CC(C)N1` (centres unmarked) [TCMDC-141939]: the “% Inhibition” value is reported as 5.517%.
`Cc1ccc(C2CC(c3cccs3)=NN2C(=O)c2ccc(Br)o2)cc1` (stereo not drawn) [TCMDC-125610]: the “% Inhibition” value is given as 12.81%.
As for `Cc1cccc2nc(-c3ccc(-c4ccc(NC(=O)C(C)CN(C)C)cc4)s3)[nH]c12` (centres unmarked) [TCMDC-137115], the “% Inhibition” value is given as 20.93%.
Same read-out and setting: next, `CCOC(=O)c1ccc(NC(=O)N(Cc2ccc(-c3cccc(CN4CCNCC4)c3)cc2)C2CCN(Cc3ccccc3)CC2)cc1` [TCMDC-139636]: 111.5%; `O=C(NC1CCN(Cc2cccc(C(F)(F)F)c2)CC1)c1ccc(-c2cccc(C(F)(F)F)c2)s1` [TCMDC-134363]: 23.99%; `CCC[C@@H]([C@@H](CC1CCCCC1)C(=O)N[C@H](C(=O)Nc1nccs1)C(C)(C)SCCNC(=O)OCC)N(O)C=O` [TCMDC-137778]: 36.34%.
Same read-out and setting: next, `CCc1cn2c3c(cc(C(=O)N[C@@H](Cc4ccccc4)[C@H](O)CNCC(C)C)cc13)N(C)S(=O)(=O)CC2` [TCMDC-135804]: 36.82%; `CC(C)[C@H](NC(=O)c1ccc(O)c(-c2ccc(Cl)c(Cl)c2)c1)C(=O)NCCN1CCCCC1` [TCMDC-140858]: 1.563%; `OC(CNCc1ccccc1Oc1ccccc1)c1cc(Br)cs1` (stereo not drawn) [TCMDC-141369]: 34.47%.
Regarding `CN(C1CCC(NC(=O)/C=C/c2ccccc2)CC1)C1CC2(CCN(C(=O)OC(C)(C)C)CC2)c2ccccc21` (centres unmarked) [TCMDC-132880], the “% Inhibition” value stood at 63.78%.
In the case of `CN(C)CCCNc1ccnc2cc(Cl)ccc12` [TCMDC-123919], the “% Inhibition” value is recorded as 17.18%.
The same measure, in the same setting: the same measure for `Nc1nc(N)c2c(ccc3c2ccn3CCCF)n1` [TCMDC-138623]: 32.47%; for `COC(=O)c1cccc(CNCc2ccc(-c3ccc(-c4nc5cccc(C)c5[nH]4)s3)cc2)c1.O=C(O)C(F)(F)F` [TCMDC-132950]: 57.35%; for `COc1cc2[nH]c(-c3ccc(O)cc3)c(C)c(=O)c2c(OC)c1OC` [TCMDC-137449]: 59.36%.
In the case of `Cc1ccc(NC(=O)c2ccc3ncccc3c2)cc1OC1CCN(Cc2ccc(F)cc2)CC1` [TCMDC-133747], the “% Inhibition” value is recorded as -16.12%.
On the same count and under the same terms, the same measure for `Cc1cccc2[nH]c(-c3ccc(-c4ccc(CN5CCN(CCN6CCOCC6)CC5)cc4)s3)nc12` [TCMDC-133930]: 30.2%; for `COc1ccc(C2CC(c3ccccc3)=NN2C(=O)c2ccc(Br)o2)cc1` (centres unmarked) [TCMDC-123705]: -10.79%.
Consider `O=S(=O)(NC1CCN(c2ccnc3cc(Cl)ccc23)C1)c1ccc(C(F)(F)F)cc1` (stereo not drawn) [TCMDC-133662], for which the “% Inhibition” value came out at -7.86%.
With `CCCc1ccccc1OCC(O)CN(C1CCCC1)C1CCCC1` (centres unmarked) [TCMDC-131423], the “% Inhibition” value was -5.815%.
For the compound `CCOc1ccc(NC(=O)c2ccc(CN3CCCN(Cc4cccc(O)c4)CC3)cc2)cc1` [TCMDC-136436], the “% Inhibition” value turned out to be 8.028%.
As to `CN(C)c1ccc(-c2csc(C(=O)NC3CCN(Cc4ccc(C(C)(C)C)cc4)C3)c2)cc1` (centres unmarked) [TCMDC-134476], the “% Inhibition” value is recorded as 63.77%.
`O=C(/C=C/c1ccc(Cl)c(Cl)c1)NCCCCCN1CCC(CCNC(=O)/C=C/c2ccc(Cl)c(Cl)c2)CC1` [TCMDC-139998]: the “% Inhibition” value is 17.18%.
With `Cc1cc(-c2ccc(CNCc3ccsc3)cc2)ccc1S(=O)(=O)NCCN1CCCC1` [TCMDC-132292], the “% Inhibition” value is 94.64%.
The same measure, in the same setting: next, `CCOC(=O)c1[nH]c(-c2cccc(F)c2)nc1N` [TCMDC-131794]: -46.62%; `COc1ccccc1CNC(=O)c1nn(-c2ccc(Cl)cc2)c(=O)c2ccccc12` [TCMDC-125601]: -3.161%; `CCC(C)(C)NC(C)C(O)c1ccc(C(F)(F)F)cc1` (centres unmarked) [TCMDC-138152]: -4.943%.
Consider `COc1ccc2ncc(F)c(CCN3CC(O)C(CNCc4nc5c(cc4Cl)OCC(=O)N5)C3)c2n1` (centres unmarked) [TCMDC-136031], for which the “% Inhibition” value (% Inhibition) was 24.96%.
As to `CN1CCN(CCCN(Cc2ccc(-c3ccc(CNCCc4ccccc4)cc3)cc2)C(=O)c2cccs2)CC1` [TCMDC-140752], the “% Inhibition” value stood at 86.87%.
As for `CN(C)c1ccc(/C=C2\S/C(=N\c3ccccc3)N(c3ccccc3)C2=O)cc1[N+](=O)[O-]` [TCMDC-124086], the “% Inhibition” value is listed as -8.825%.
Consider `COc1cc2cc(Cc3cnc(N)nc3N)ccc2c(OC)c1OC` [TCMDC-138023], for which the “% Inhibition” value is -6.286%.
`Fc1cccc(Nc2nc(NCc3ccc(Cl)c(Cl)c3)nc(Nc3cccc(F)c3)n2)c1` [TCMDC-135139]: the “% Inhibition” value worked out at 55.91%.
For the compound `CN1CCN(Cc2ccc(-c3ccc4c(Nc5ccc(Cl)cc5F)ccnc4c3)o2)CC1` [TCMDC-138395], the “% Inhibition” value is -22.3%.
With `CCCOc1ccc(C(=O)Nc2nonc2-c2ccc(OC)c(OC)c2)cc1` [TCMDC-125471], the “% Inhibition” value came out at 84.04%.
As for `CC(C)COc1ccc(Cl)cc1Cc1nc(-c2nc3nc(N4CCN(C)CC4)ccc3[nH]2)cs1` [TCMDC-136876], the “% Inhibition” value is on record as 6.698%.
Consider `O=c1cc(NCCCNCc2ccc(Cl)c(Cl)c2)[nH]c2ccc(Cl)cc12` [TCMDC-139400], for which the “% Inhibition” value stood at 23.89%.
Same read-out and setting: next, `Cc1ccc(C(=O)Nc2ccc(-c3nc4ccccc4[nH]3)cc2)cc1S(=O)(=O)N1CCOCC1` [TCMDC-124532]: -13.26%.
On to `NCC1CCCN1Cc1cccc(-c2ccc(-c3nc4ccccc4[nH]3)s2)c1.O=C(O)C(F)(F)F` (stereo not drawn) [TCMDC-132987], for which the “% Inhibition” value is on record as 77.53%.
Turning to `COc1cccc(CN2CCC(C(=O)Nc3ccc(-c4nc5ccccc5[nH]4)cc3)CC2)c1` [TCMDC-124615], the “% Inhibition” value is given as -54.81%.
In the case of `NCC(=O)NC12CC3CC(CC(C3)C1)C2` [TCMDC-131419], the “% Inhibition” value came out at -2.875%.
The same measure, in the same setting: next, `O=C1OC2(CN1CC1CCN(Cc3ccc(O)c(Cl)c3)CC1)c1ccccc1-c1ccccc12` [TCMDC-136071]: 20.11%; `Cc1nc(C)c(-c2ccc(Oc3ccc(OC(F)(F)F)cc3)cc2)c(OC(=O)c2ccc(CN(C)C)cc2)c1Cl` [TCMDC-137382]: 68.19%.
`C=C(C)Cn1cc(C2CCN(CCCCNC(=O)c3sc(-c4ccc(Cl)cc4Cl)nc3CO)CC2)c2ccccc21` [TCMDC-138873]: the “% Inhibition” value is listed as -30.06%.
For `CCOC(=O)c1ccc(-c2c(C(F)(F)F)noc2-c2cc(CC)c(OC)cc2O)o1` [TCMDC-124150], the “% Inhibition” value stood at 2.818%.
Turning to `O=C(/C=C/c1ccc(Cl)c(Cl)c1)NCC(CCCN1CCC(c2c[nH]c3ccccc23)CC1)c1ccccc1` (centres unmarked) [TCMDC-139506], the “% Inhibition” value was determined as -7.536%.
On to `O=C(/C=C/c1ccc(Cl)c(Cl)c1)N1CCC(CCN2CCC(c3c[nH]c4cnccc34)CC2)CC1` [TCMDC-140136], for which the “% Inhibition” value was found to be 111.3%.
